Test results taken from PubChem BioAssay (EPA / NIEHS).
Calls of active or inactive are those of the source. How the source made its calls: active means hit-call score of the fitted dose curve at least 0.9, where 1 is the maximum; inactive means score below 0.9.

Experiments:
[1] = molecular target: Bile acid receptor (Homo sapiens) (UniProt Q96RI1); assay: ATG_IR1_CIS: Attagene CIS-FACTORIAL HepG2 Assay for human Nuclear Receptor Subfamily 1 Group H Member 4 (NR1H4), IR1 submotif (AID 2282946); settings: IR1 reporter transcription, actives raise or lower the signal
Method in brief: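 Transient MRTU transfection, HepG2; 24 h dosing; RNA → RT-PCR → 6-FAM primer extension → HpaI digest → capillary electrophoresis fluorescence. Gain/loss of signal fitted relative to DMSO.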

[2] = ATG_GRE_CIS: Attagene CIS-FACTORIAL HepG2 Assay for human Glucocorticoid Response Elements (GRE) (AID 2282947); settings: HepG2 GRE cis-reporter, Attagene multiplex mRNA; actives raise or lower the signal
Method in brief: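 Following 24 h chemical exposure of transiently transfected HepG2 cells, total RNA was reverse-transcribed and reporter cDNA amplified, fluorescently labelled and sized by capillary electrophoresis. Signal gain or loss was fitted relative to DMSO vehicle.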

[3] = ATG_ISRE_CIS: Attagene CIS-FACTORIAL HepG2 Assay for human Interferon Regulatory Factor 1 (IRF1) binding to an Interferon-Stimulated Response Element (ISRE) (AID 2282948); settings: HepG2 ISRE cis-reporter (Attagene), mRNA transcription readout; actives raise or lower the signal
Method in brief: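 Transiently transfected HepG2 cells carrying cis-element reporter units, dosed 24 hours. Reporter mRNA quantified by RT-PCR, fluorescent primer extension, HpaI digestion and capillary electrophoresis. Bidirectional fitting relative to DMSO.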

[4] = ATG_M_32_CIS: Attagene CIS-FACTORIAL HepG2 Assay for M32 Transcription Factor (Internal Marker) (AID 2282949); settings: HepG2 Attagene cis-factorial M32 reporter, mRNA; actives raise or lower the signal;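 further: background control marker of the multiplexed CIS panel rather than a real target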
Method in brief: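 HepG2 cells transiently transfected with multiplexed cis-regulated reporter units, dosed 24 h. Reporter mRNA quantified by RT-PCR, 6-FAM labelling, HpaI digestion and capillary electrophoresis; bidirectional fit vs DMSO.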

[5] = ATG_M_06_CIS: Attagene CIS-FACTORIAL HepG2 Assay for M06 Transcription Factor (Internal Marker) (AID 2282950); settings: HepG2 Attagene CIS-FACTORIAL M06 internal marker reporter; actives raise or lower the signal
Method in brief: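 Cells (HepG2, transiently carrying cis-driven reporter units) receive chemical for 24 h before RNA isolation. Reporter cDNA is PCR-amplified, FAM-labelled by primer extension, HpaI-digested and sized on a capillary analyser.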

[6] = molecular target: Hepatocyte nuclear factor 6 (Homo sapiens) (UniProt Q9UBC0); assay: ATG_HNF6_CIS: Attagene CIS-FACTORIAL HepG2 Assay for human Hepatocyte Nuclear Factor 6 (HNF6) (AID 2282952); settings: HepG2 Attagene cis-factorial HNF6 reporter transcription; actives raise or lower the signal
Method in brief: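 Transiently transfected HepG2 cells expressing cis-regulated reporter transcription units were exposed to chemical for 24 h in a 24-well format. Reporter transcript abundance was determined by fluorescence capillary electrophoresis.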

[7] = molecular target: Heat shock factor protein 1 (Homo sapiens) (UniProt Q00613); assay: ATG_HSE_CIS: Attagene CIS-FACTORIAL HepG2 Assay for human Heat Shock Transcription Factor 1 (HSE) (AID 2282953); settings: HepG2 HSE cis-reporter, Attagene RNA transcription; actives raise or lower the signal
Method in brief: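 Liver-derived HepG2 cells carry transiently introduced multiple reporter units governed by cis promoters. Reporter RNA measured 24 h post-dose through reverse transcription, PCR amplification, fluorescent labelling and capillary electrophoresis, normalised to DMSO.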

[8] = ATG_MRE_CIS: Attagene CIS-FACTORIAL HepG2 Assay for human Metal Responsive Element (MRE) (AID 2282954); settings: HepG2 MRE cis-reporter transcription, Attagene multiplex; actives raise or lower the signal
Method in brief: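 Step one: transfect HepG2 with cis-regulated reporter units. Step two: dose 24 h. Step three: isolate RNA, RT-PCR, 6-FAM label, HpaI digest, capillary electrophoresis. Fit bidirectionally to DMSO.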

[9] = ATG_PBREM_CIS: Attagene CIS-FACTORIAL HepG2 Assay for human Phenobarbital-responsive Enhancer Module (PBREM) (AID 2282955); settings: HepG2 PBREM cis-reporter, Attagene multiplexed transcription; actives raise or lower the signal
Method in brief: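 HepG2 cells transiently transfected with multiple cis-regulated reporter units measure endogenous transcription factor activity; 24 h compound exposure. Reporter mRNA quantified by RT-PCR, fluorescent labelling, HpaI digestion and capillary electrophoresis; bidirectional fit versus DMSO.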

[10] = molecular target: Paired box protein Pax-6 (Homo sapiens) (UniProt P26367); assay: ATG_Pax6_CIS: Attagene CIS-FACTORIAL HepG2 Assay for human Paired Box 6 (PAX6) (AID 2282956); settings: HepG2 CIS-FACTORIAL PAX6 reporter transcription, RNA readout; actives raise or lower the signal
Method in brief: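 HepG2 cells transiently transfected with cis-promoter-driven multiplexed reporter units sensing endogenous transcription factor activity; 24 h chemical exposure. Reporter mRNA quantified by RT-PCR, 6-FAM labelling, HpaI digestion and capillary electrophoresis; bidirectional fit versus DMSO baseline.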

[11] = ATG_PXRE_CIS: Attagene CIS-FACTORIAL HepG2 Assay for human Pregnane X Receptor Element (PXRE) (AID 2282957); settings: HepG2 Attagene CIS-FACTORIAL PXRE reporter, mRNA; actives raise or lower the signal
Method in brief: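 Cis-element reporter mRNA in human hepatoma HepG2 cells is measured 24 h post-dosing by RT-PCR, primer-extension labeling and capillary electrophoresis; gain or loss of signal is fitted relative to DMSO.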

[12] = ATG_PPRE_CIS: Attagene CIS-FACTORIAL HepG2 Assay for human Peroxisome Proliferator-activated Response Element (PPRE) (AID 2282958); settings: HepG2 PPRE cis-element reporter, Attagene transcription factor profiling; actives raise or lower the signal
Method in brief: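 HepG2 cells are transiently transfected with multiplexed cis-promoter reporter units to report endogenous PPAR activity. After 24 h dosing, reporter mRNA is read by RT-PCR and capillary electrophoresis. Fitting is bidirectional against DMSO.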

[13] = ATG_RORE_CIS: Attagene CIS-FACTORIAL HepG2 Assay for human RAR-related Orphan Receptor Element (RORE) (AID 2282959); settings: HepG2 Attagene cis-factorial RORE reporter, mRNA; actives raise or lower the signal
Method in brief: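 HepG2 cells carrying transiently transfected cis-regulated reporter units; RORE-driven reporter mRNA quantified 24 h post-dosing by RT-PCR, 6-FAM primer extension, HpaI digestion and capillary electrophoresis. Bidirectional fit versus DMSO.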

[14] = ATG_Sox_CIS: Attagene CIS-FACTORIAL HepG2 Assay for human SRY-box transcription factor (SOX) (AID 2282960); settings: HepG2 Attagene cis-factorial SOX reporter, mRNA; actives raise or lower the signal
Method in brief: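 HepG2 cells transiently transfected with multiple cis-regulated reporter units, then dosed for 24 h. Reporter mRNA quantified by RT-PCR, fluorescent labelling, HpaI digestion and capillary electrophoresis; bidirectional fit versus DMSO.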

[15] = molecular target: Transcription factor Sp1 (Homo sapiens) (UniProt P08047); assay: ATG_Sp1_CIS: Attagene CIS-FACTORIAL HepG2 Assay for human Specificity Protein 1 (Sp1) (AID 2282961); settings: HepG2 Sp1 cis-reporter transcription, actives raise or lower the signal
Method in brief: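 HepG2 cells transiently transfected with multiplexed cis-regulated reporter constructs, chemical exposure 24 h. Reporter mRNA quantified by RT-PCR with capillary electrophoresis; bidirectional fit relative to DMSO.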

[16] = ATG_SREBP_CIS: Attagene CIS-FACTORIAL HepG2 Assay for human Sterol Regulatory Element Binding (SREBP) (AID 2282962); settings: HepG2 Attagene cis-factorial SREBP reporter, mRNA; actives raise or lower the signal
Method in brief: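 HepG2 cells transiently transfected with multiplexed cis-promoter reporter units sensing endogenous transcription factors; reporter mRNA measured 24 h after dosing by RT-PCR, 6-FAM labeling, HpaI digestion and capillary electrophoresis. Bidirectional fit versus DMSO.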

[17] = molecular target: Signal transducer and activator of transcription 3 (Homo sapiens) (UniProt P40763); assay: ATG_STAT3_CIS: Attagene CIS-FACTORIAL HepG2 Assay for human Signal Transducer and Activator of Transcription 3 (STAT3) (AID 2282963); settings: HepG2, Attagene cis-factorial STAT3 reporter transcription; actives raise or lower the signal
Method in brief: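 Transcript-level reporter assay. HepG2 transient MRTU transfection, 24 h exposure, fluorescence detection after RT-PCR and CE; DMSO baseline.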

[18] = ATG_TA_CIS: Attagene CIS-FACTORIAL HepG2 Assay for human TA Basal Promoter (AID 2282964); settings: HepG2 Attagene CIS-factorial TA basal promoter reporter; actives raise or lower the signal
Method in brief: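 Background internal-marker endpoint from a 52-component HepG2 cis-reporter panel. Cells treated 24 h; reporter transcripts quantified via RT-PCR and CE fluorescence against DMSO baseline.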

[19] = ATG_TCF_b_cat_CIS: Attagene CIS-FACTORIAL HepG2 Assay for human T-Cell-Factor with beta-catenin (TCF/b-cat) (AID 2282965); settings: HepG2 TCF/beta-catenin cis-reporter transcription, actives raise or lower the signal
Method in brief: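 In this cis-format system, transfected HepG2 cells report endogenous transcription factor activity. Readout after 24 h exposure is reporter transcript abundance from RT-PCR and capillary electrophoresis, analysed for gain or loss of signal versus DMSO.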

[20] = molecular target: Hypoxia-inducible factor 1-alpha (Homo sapiens) (UniProt Q16665); assay: ATG_HIF1a_CIS: Attagene CIS-FACTORIAL HepG2 Assay for human Hypoxia Inducible Factor 1 (HIF1A) (AID 2282951); settings: HepG2 Attagene cis-factorial HIF1a reporter transcription; actives raise or lower the signal
Method in brief: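 HepG2 cells transiently transfected with multiple cis-regulated reporter transcription units measure endogenous transcription factor activity. After 24 h exposure, reporter mRNA is quantified by RT-PCR with 6-FAM labelling, HpaI digestion and capillary electrophoresis. Bidirectional fitting against DMSO.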

Measured: AC50

Sequence of Signal transducer and activator of transcription 3 (Homo sapiens) (P40763 whole entry, looked up): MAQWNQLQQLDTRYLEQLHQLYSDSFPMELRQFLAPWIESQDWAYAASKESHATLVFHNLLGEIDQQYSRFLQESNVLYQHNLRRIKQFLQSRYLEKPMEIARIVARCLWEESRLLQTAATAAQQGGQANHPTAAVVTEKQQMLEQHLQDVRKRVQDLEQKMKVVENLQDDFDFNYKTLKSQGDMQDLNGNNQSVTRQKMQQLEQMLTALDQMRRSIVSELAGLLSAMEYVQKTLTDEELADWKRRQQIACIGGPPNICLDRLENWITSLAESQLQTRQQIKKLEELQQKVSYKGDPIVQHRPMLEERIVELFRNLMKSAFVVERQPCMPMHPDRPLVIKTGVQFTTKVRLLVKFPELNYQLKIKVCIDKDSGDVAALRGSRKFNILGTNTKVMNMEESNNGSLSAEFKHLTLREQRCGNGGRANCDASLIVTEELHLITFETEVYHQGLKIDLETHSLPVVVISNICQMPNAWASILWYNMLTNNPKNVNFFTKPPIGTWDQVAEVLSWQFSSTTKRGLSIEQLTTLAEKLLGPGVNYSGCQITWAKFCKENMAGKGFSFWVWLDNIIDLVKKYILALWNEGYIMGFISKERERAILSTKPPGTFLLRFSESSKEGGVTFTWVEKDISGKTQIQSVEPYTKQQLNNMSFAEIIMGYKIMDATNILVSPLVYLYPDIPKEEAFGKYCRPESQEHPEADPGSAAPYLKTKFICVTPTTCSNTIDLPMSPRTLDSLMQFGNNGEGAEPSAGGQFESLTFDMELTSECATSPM
Sequence of Paired box protein Pax-6 (Homo sapiens) (P26367 whole entry, looked up): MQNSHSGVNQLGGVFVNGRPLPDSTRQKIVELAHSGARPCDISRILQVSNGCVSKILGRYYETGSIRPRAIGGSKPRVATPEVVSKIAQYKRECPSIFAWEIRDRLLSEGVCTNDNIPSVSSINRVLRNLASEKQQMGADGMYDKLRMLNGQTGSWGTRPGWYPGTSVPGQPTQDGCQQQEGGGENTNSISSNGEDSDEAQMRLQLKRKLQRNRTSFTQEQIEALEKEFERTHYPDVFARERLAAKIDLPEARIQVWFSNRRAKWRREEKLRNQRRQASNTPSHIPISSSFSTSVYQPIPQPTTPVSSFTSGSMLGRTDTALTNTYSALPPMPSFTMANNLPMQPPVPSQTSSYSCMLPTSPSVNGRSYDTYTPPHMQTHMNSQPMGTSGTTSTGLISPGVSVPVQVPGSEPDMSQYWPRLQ
Sequence of Bile acid receptor (Homo sapiens) (Q96RI1 whole entry, looked up): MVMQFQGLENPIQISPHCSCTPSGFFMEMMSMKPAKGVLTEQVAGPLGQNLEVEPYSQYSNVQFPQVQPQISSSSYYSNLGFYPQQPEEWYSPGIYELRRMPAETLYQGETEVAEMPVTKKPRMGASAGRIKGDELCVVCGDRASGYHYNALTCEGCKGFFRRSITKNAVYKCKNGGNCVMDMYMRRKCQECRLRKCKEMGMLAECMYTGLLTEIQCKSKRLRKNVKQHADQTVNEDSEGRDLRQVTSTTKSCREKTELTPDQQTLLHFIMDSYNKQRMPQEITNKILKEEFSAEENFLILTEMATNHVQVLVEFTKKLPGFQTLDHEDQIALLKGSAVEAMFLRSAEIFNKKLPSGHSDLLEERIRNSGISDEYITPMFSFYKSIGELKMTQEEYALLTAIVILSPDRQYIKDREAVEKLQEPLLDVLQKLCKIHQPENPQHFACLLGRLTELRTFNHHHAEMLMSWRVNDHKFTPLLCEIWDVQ
Sequence of Heat shock factor protein 1 (Homo sapiens) (Q00613 whole entry, looked up): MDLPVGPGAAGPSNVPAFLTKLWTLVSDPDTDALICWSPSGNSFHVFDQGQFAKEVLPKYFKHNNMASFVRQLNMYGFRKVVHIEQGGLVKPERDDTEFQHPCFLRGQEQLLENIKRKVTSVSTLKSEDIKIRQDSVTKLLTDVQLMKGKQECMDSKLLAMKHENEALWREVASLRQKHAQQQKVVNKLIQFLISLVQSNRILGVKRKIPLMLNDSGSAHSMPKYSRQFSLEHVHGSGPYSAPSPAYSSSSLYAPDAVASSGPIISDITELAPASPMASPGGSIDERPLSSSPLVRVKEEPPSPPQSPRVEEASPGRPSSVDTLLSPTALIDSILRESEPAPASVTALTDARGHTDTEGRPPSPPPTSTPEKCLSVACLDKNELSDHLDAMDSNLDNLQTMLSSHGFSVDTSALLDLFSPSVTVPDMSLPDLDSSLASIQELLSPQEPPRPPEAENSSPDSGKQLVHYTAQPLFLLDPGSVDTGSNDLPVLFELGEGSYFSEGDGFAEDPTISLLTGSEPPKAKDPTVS
Sequence of Hepatocyte nuclear factor 6 (Homo sapiens) (Q9UBC0 whole entry, looked up): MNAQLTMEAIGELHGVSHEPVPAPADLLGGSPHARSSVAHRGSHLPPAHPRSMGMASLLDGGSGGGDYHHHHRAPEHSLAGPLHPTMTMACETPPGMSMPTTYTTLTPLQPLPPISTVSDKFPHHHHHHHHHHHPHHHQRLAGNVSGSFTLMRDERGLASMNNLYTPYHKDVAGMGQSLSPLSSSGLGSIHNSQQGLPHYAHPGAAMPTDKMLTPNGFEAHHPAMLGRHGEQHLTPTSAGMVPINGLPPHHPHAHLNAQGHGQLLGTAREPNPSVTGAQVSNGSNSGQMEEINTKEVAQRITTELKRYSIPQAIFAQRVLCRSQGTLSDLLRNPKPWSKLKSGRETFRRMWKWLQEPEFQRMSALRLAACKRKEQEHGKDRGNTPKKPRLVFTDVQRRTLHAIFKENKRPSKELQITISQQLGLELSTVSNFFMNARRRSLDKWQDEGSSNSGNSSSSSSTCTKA
Sequence of Hypoxia-inducible factor 1-alpha (Homo sapiens) (Q16665 whole entry, looked up): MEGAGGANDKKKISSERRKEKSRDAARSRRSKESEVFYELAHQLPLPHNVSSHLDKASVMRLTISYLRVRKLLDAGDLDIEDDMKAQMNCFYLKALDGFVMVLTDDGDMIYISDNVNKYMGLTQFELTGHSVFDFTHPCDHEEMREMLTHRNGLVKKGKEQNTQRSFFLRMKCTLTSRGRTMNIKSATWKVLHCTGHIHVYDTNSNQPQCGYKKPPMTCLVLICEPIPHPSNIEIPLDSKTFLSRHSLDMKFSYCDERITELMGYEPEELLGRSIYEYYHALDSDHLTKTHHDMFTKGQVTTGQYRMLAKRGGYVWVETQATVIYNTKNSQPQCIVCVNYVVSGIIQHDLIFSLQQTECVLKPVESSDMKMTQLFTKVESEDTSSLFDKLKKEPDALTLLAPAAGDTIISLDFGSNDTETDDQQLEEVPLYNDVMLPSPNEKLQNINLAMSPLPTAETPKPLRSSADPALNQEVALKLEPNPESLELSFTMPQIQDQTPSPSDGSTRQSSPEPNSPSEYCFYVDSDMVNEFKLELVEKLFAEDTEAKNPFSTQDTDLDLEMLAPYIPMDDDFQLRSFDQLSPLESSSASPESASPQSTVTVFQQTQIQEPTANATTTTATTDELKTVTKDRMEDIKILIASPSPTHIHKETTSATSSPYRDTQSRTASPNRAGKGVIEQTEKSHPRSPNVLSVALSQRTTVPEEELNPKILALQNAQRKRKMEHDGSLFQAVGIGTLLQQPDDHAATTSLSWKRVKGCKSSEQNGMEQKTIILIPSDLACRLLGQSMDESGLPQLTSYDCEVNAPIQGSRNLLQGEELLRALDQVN
Sequence of Transcription factor Sp1 (Homo sapiens) (P08047 whole entry, looked up): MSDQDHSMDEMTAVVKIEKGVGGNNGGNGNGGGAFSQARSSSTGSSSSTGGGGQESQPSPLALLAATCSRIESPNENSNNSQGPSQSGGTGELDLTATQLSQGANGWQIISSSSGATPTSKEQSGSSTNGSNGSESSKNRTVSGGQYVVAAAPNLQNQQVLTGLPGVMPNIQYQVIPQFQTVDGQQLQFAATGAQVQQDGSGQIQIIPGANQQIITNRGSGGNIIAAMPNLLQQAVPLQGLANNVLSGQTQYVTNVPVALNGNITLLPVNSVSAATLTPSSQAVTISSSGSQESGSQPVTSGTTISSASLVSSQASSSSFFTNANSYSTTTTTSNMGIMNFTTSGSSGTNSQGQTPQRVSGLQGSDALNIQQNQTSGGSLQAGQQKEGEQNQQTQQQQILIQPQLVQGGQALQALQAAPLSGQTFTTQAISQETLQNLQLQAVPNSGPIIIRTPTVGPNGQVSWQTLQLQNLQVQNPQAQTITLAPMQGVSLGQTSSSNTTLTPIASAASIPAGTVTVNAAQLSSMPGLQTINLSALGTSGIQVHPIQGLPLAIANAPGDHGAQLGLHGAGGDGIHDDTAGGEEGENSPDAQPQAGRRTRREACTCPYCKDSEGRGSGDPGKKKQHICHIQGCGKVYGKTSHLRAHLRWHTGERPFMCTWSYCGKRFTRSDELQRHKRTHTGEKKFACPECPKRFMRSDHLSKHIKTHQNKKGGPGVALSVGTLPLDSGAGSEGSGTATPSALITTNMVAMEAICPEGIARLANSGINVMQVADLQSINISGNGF

COc1cc(CCC(C)=O)ccc1O
not listed: [20]
inactive: all other assays above

CC(=O)CC(=O)Nc1ccc(C)cc1C
not listed: [7] | [8] | [9]
inactive: all other assays above

CCCCCCCCCCCCCCN(CCO)CCO
active: [11] 2.92 µM | [15] 11.1 µM | [16] 7.35 µM
not listed: [6] | [9]
inactive: all other assays above

CCCC1O[C@@H]2C[C@H]3[C@@H]4CCC5=CC(=O)C=C[C@]5(C)[C@H]4[C@@H](O)C[C@]3(C)[C@]2(C(=O)CO)O1 (some centres not stated)
active: [1] 100 µM | [2] 0.0815 µM | [3] 137 µM | [11] 4.12 µM | [19] 100 µM
not listed: [20]
inactive: all other assays above

Cc1ccc(S(N)(=O)=O)cc1
not listed: [6] | [8] | [9] | [13] | [19]
inactive: all other assays above

CSc1c(Cl)c(Cl)c(Cl)c(Cl)c1Cl
active: [1] 5.76 µM | [3] 27.9 µM | [8] 100 µM | [10] 100 µM | [11] 2.94 µM | [15] 72.8 µM | [16] 135 µM
not listed: [6] | [12] | [19] | [20]
inactive: all other assays above

O=C1c2ccccc2C(=O)c2c(O)ccc(O)c21
active: [11] 7.05 µM
not listed: [12] | [20]
inactive: all other assays above

CCOC(=O)CN
not listed: [3] | [16]
inactive: all other assays above

CCCCCCC(O)CCCCCCCCCCC(=O)O (configuration not stated)
active: [12] 18 µM
not listed: [6] | [16]
inactive: all other assays above

CCC(C)S (configuration not stated)
not listed: [3] | [19]
inactive: all other assays above

O=CCc1ccccc1
active: [11] 9.42 µM
not listed: [6] | [12]
inactive: all other assays above

CCCC(O)C(O)CO (configuration not stated)
not listed: [3] | [12]
inactive: all other assays above

C=C1C[C@]23C[C@@]1(O)CC[C@H]2[C@@]12C=C[C@H](O)[C@@](C)(C(=O)O1)[C@H]2[C@@H]3C(=O)O
not listed: [7] | [9] | [13] | [17] | [19] | [20]
inactive: all other assays above

C1=CC2C3C=CC(C3)C2C1 (configuration not stated)
active: [11] 36.3 µM
not listed: [12] | [20]
inactive: all other assays above

CSCCC=O
active: [11] 10.9 µM
not listed: [7] | [20]
inactive: all other assays above
